Screens (PubChem BioAssay)
Shown are actives, neighbours in structure and some others; about 15% of the full set was active somewhere.
ALOX12 inh – inhibitors of human 12S-lipoxygenase ALOX12. P18054. Potency, µM (doses to about 108 µM), for the others: at the top dose activity change, negative = inhibition, hits mostly inhibitors. 1.1% of 580,000 active. purified 12hLO, xylenol orange hydroperoxide absorbance
Target sequence (P18054 whole entry, looked up): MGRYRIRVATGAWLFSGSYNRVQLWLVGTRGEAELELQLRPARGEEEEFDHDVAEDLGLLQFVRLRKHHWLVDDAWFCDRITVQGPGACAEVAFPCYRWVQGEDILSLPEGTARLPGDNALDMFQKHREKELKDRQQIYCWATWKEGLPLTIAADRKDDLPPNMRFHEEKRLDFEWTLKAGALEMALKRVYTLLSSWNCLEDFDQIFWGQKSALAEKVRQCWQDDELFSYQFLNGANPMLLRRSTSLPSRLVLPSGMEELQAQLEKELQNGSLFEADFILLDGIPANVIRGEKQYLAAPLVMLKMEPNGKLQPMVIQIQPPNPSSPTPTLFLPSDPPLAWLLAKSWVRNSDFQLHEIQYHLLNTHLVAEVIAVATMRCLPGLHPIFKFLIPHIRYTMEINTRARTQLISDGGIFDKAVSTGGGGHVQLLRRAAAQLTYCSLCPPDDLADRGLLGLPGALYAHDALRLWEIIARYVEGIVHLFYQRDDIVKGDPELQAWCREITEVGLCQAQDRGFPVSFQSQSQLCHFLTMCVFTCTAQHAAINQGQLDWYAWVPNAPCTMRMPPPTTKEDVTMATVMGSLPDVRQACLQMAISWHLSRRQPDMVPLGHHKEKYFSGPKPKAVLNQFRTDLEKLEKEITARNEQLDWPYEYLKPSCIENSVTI
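Purified human 12hLO (150 nM final) in 25 mM Hepes, 0.01% Triton X-100, pH 7.0 was preincubated 15 min at room temperature with compound. Then 40 uM arachidonic acid was added, 30 min. Hydroperoxide was read by Fe-XO absorbance ratio 573/405 nm.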
VP16 counter – counter-screen for ROR gamma inhibitors: Gal4-VP16 reporter | 3.5% of 310,000 active | AID 2546 | Potency, µM (titrated, usually from 53.6 µM), inactives show at the top dose activity, negative = inhibition, most hits filed as inhibitors | Drosophila S2 Gal4-VP16 UAS-luciferase, luminescence, 20 h;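 note: Gal4-VP16 expression switched on by copper sulfate through the metallothionein promoter; nearly all actives have a fitted effect of over 50% in size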
ELG1 DNA repair – inhibitors of ELG1-dependent DNA repair in HEK293T cells | HEK293T ELG1-luciferase reporter, luminescence, 16 h; DNA damage induced by 5-fluorouridine | Potency, µM (highest dose often 46.1 µM), for the others: top-dose activity change, negative = inhibition, actives largely listed as inhibitors | 2.3% of 330,000 active | AID 504467; note: nearly all actives have a fitted effect of over 55% in size
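5-Fluorouridine DNA damage + compound/DMSO, 2,000 cells/well, 16 h, 37 °C/5% CO2. ONE-Glo, 30 min RT, luminescence. Readout = decrease in reporter signal.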
DT40 TDP1 CPT – growth inhibition of DT40 Tdp1-/-;hTDP1 cells with camptothecin (screen for TDP1 inhibitors) | chicken DT40 Tdp1-/-;hTDP1 cells + 20 nM CPT, ATP luminescence, 48 h | 12% of 420,000 active | Potency, µM (titrated, usually from 46.2 µM), for the others: at the top dose activity change, negative = growth inhibition, actives largely listed as inhibitors; note: nearly all actives have a fitted effect of over 55% in size
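Chicken DT40 Tdp1-/- cells complemented with human TDP1, 400 cells/well, exposed to compounds plus 20 nM camptothecin for at least 48 h at 37 C; viability read as ATP content by CellTiter-Glo luminescence.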
RORgamma inh – ROR gamma (mouse) transcription inhibition; Drosophila S2 Gal4-RORgamma UAS-luciferase reporter, 20 h; Potency, µM (doses to about 53.6 µM), without a hit: at the top dose activity change, negative = inhibition, usual class: inhibitors; 5.4% of 310,000 active; AID 2551; note: nearly all actives have a fitted effect of over 60% in size
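Luminescence from a UAS-regulated Photinus luciferase reporter in stably transfected Drosophila Schneider cells is measured; decreased signal marks ROR gamma inhibition. Fusion expression is induced by 700 uM copper sulfate for 20 hr.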
DT40 TDP1 no CPT – qHTS for Inhibitors of human tyrosyl-DNA phosphodiesterase 1 (TDP1): qHTS in cells in absence of CPT. DT40 Tdp1-/- hTDP1 cells, no CPT, ATP luminescence, 48 h. Potency, µM (titrated, usually from 46.2 µM), without a hit: at the highest dose activity change, negative = growth inhibition, hits mostly inhibitors. 15% of 420,000 active. AID 686978, 2013; note: nearly all actives have a fitted effect of over 55% in size
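Chicken DT40 Tdp1-/- cells stably complemented with human TDP1 were seeded at 400 cells/well with DMSO in place of 20 nM camptothecin. After compound pinning, cells grew at least 48 hr at 37 °C; viability read by CellTiter-Glo luminescence.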
* marks the source's active call; other numbers are inactive results; i = inactive; ? = inconclusive; · = no result shown; [ ] = another dose, or the depositor's remark. Calls come from the whole dose curve; as a rule, active = well fitted curve in the direction sought with a large enough effect; inconclusive = small, poorly fitted or top-dose-only effect, or another doubt; inactive = no such curve, though single readings can be large; an effect the other way counts as inactive or inconclusive. % is set by controls: 0 for no effect and ±100 for the full control effect; potency is the fitted concentration of half-maximal effect.

SMILES	ALOX12 inh	VP16 counter	ELG1 DNA repair	DT40 TDP1 CPT	RORgamma inh	DT40 TDP1 no CPT
Cc1ccc(S(=O)(=O)NCC(Nc2cccc(Cl)c2)c2ccccc2)cc1 (centres undefined)	?	·	·	18µM*	·	?
COc1ccccc1C(=O)NCC(=O)NC(C)CCc1ccccc1 (centres undefined)	-2%	14µM*	1%	-23%	6.3µM*	-16%
CCn1cnnc1-c1cccc(NC(=O)c2ccc(Br)cc2)c1	24%	·	·	·	·	·
Cc1nn(C)c(C)c1CCCN(C)C(=O)c1ccc2c(c1)C(O)CCCCCN2C (centres undefined)	76%	·	·	·	·	·
Cc1ccc(C(=O)NCCn2nc(-c3ccc(Cl)cc3)ccc2=O)cc1C	15%	·	·	·	·	·
COc1ccc(C(=O)NCC(c2ccc(N(C)C)cc2)N2CCCC2)cc1 (centres undefined)	-24%	·	·	?	·	?
CC(C)(C)N1C(=O)[C@H]2[C@@H](c3ccc(Br)cc3)N3C(=O)N(c4cccc(Br)c4)C(=O)[C@@]3(Cc3ccccc3)[C@H]2C1=O	·	5%	36%	?	-1%	8.2µM*
CCn1cnc2c1c(=O)n(CC(=O)N1CCN(C)CC1)c(=O)n2Cc1ccccc1	4%	·	·	·	·	·
C[C@@H]1CN([C@@H](C)CO)C(=O)Cc2cc(NC(=O)Nc3ccc(F)cc3)ccc2O[C@@H]1CN(C)Cc1ccc(Cl)c(Cl)c1	?	·	?	?	·	15µM*
CC1(C)CC(=O)C2=C(C1)NC(=O)CC2c1ccsc1 (centres undefined)	24%	·	·	·	·	·
CCCN(CC1CC1)C(=O)C1CCN(C(=O)N2CC3CC(C2)[C@H]2CCCC(=O)N2C3)CC1 (some centres undefined)	18%	·	·	·	·	·
Cc1ccc(C)c(NC(=O)CCC(=O)NNC(=S)Nc2ccccc2)c1	26%	-3%	-6%	-6%	-9%	-20%
Cc1sc(NC(=O)c2sc3nc4c(C)cccc4cc3c2N)c(C#N)c1C	?	0%	?	?	?	15µM*
O=C(CNc1ccccc1)NNC1=NCCC1	8%	?	2%	-6%	?	13%
Cc1ccc(C=Nc2ccccc2C(N)=O)o1	-8%	20µM*	?	-18%	?	-17%
COc1ccc(Nc2c(-c3ccc(C)o3)nc3cc(C)ccn23)cc1	?	·	·	15µM*	·	12µM*
Cc1cc(C)c(C)c(S(=O)(=O)N2CCC(C(=O)Nc3ccccc3N3CCOCC3)CC2)c1C	-1%	-17%	?	?	39%	15µM*
OCc1cc(CC2(NCc3ccccc3)COC2)no1	8%[176 µM]	·	·	·	·	·
COc1cccc(CNCc2ccc(OC)cc2OC)c1	?	0%	-6%	?	-13%	?
CCOC(=O)c1c(-c2ccc(OC)cc2)csc1/N=C/C1C(=O)CCCC1=O	8%	?	-2%	-22%	3.2µM*	?
COC(=O)c1c(C)oc(C)c1S(=O)(=O)N(Cc1ccccc1)C(C)C	i	-1%	-26%	13µM*	1%	16µM*
CCOC(=O)c1cnc2ccc(OCC)cc2c1N1CCN(C)CC1	-8%	-8%	0%	?	5%	?
O=C(c1ccc(Cl)c(S(=O)(=O)N2CCc3ccccc3C2)c1)N1CCN(c2ccccc2)CC1	-5%	-5%	?	3.7µM*	15%[10 µM]	?
